The results in this text go back to PubChem BioAssay AID662 (National Center for Advancing Translational Sciences (NCATS), 2007).

About 1,800 (2.5%) of roughly 71,000 compounds were called active. Roughly 26% stayed inconclusive and do not appear here. The sample holds actives, similar compounds and a random draw of the others, so the mix is not that of the screen. A number with no mark means an inactive call. The call rests on the fitted dose curve; in most records, active means well fitted activation curve with a large enough effect in the signal ratio, with a control signal flat (not every such curve was filed as active); inconclusive means small, poorly fitted or top-dose-only effect, or effect the other way, or a change in a side signal; inactive means flat fitted curve, though single readings scatter; the % refers to the signal ratio.
Potency means the concentration at half of the fitted maximal effect.

A short description of the test: Cell signaling CRE-BLA (Fsk stim). On activity change, negative = inhibition: % of control where 0% means no effect. The settings on record: CHO CRE-bla reporter (cAMP response element driving beta-lactamase), forskolin EC10, beta-lactamase ratio; series mostly up to 38.2 µM; activity change, negative = inhibition: at the top concentration. An excerpt:
NIH Molecular Libraries Screening Centers Network [MLSCN]
NIH Chemical Genomics Center [NCGC]
Assay Provider: Marshall W. Nirenberg, U.S. National heart lung & blood institute
Memories persist for different lengths of time, from seconds or minutes to a lifetime. There are two kinds of memory: short-term memory (STM) and long-term memory (LTM). STM lasts for minutes to hours, which maybe mediated by modifications of molecules involved in synaptic functions. LTM lasts for days or longer, and may be due to the formation of new synapses or restructuring of existing synapses. LTM, but not STM, requires gene transcription and synthesis of proteins. CREB (cyclic-AMP Responsive Element Binding Protein) is one of the candidates plays an important role for enhancement of some types of LTM. CREB, a family of transcription factors, regulates the transcription of genes containing cAMP Responsive Elements (CRE). CRE is a nucleotide sequence often found in the promoter regions of genes that are binding sites for CREB.
Using a beta-lactamase reporter-gene under control of cAMP responsive element, a cell-based assay [CellSensor(TM) CRE-bla CHO developed by Invitrogen Corp.] was used to measure forskolin-induced signaling. Library compounds were measured for their ability to modulate positively or negatively the action of EC10 NKH 477, a water soluble forskolin, on reporter gene activity. Compounds were screened in a titration series in 1536-well format. Positive and negative modulators were identified based on the AC50 values derived from the screening data.
NCGC Assay Protocol Summary
2000 cells/5uL in Opti-MEM medium containing 0.5% dialyzed FBS, 0.1 mM NEAA, 1 mM sodium pyruvate and 10 mM HEPES was dispensed into 1536-well plates and cells were cultured at 37 degrees Celsius overnight. […] And then the plates were incubated at 37 degrees Celsius for 3 hours. 1 uL of CCF4-dye mixture was added to each well. After incubated at room temperature for 2 hours the plates were measured on an EnVision plate reader at Excitation 405nm, Emission1=460nm and Emission 2=530nm. The %Activity was determined from the ratio of 460nm/530nm.
Keywords: NIH Roadmap, MLSCN, MLSMR, qHTS, NCGC, CRE, beta-lactamase reporter-gene assay.
For `N[C@H](Cc1o[nH]c(=O)c1Cl)C(=O)O`, the “activity change, negative = inhibition” value was -13.5%.
`O=C(c1cc(S(=O)(=O)N2CCOCC2)ccc1F)N1CCC2(CC1)OCCO2`: the “activity change, negative = inhibition” value was -0.495%.
Regarding `O=C(c1cc2nc(-c3ccccc3)cc(-c3ccccc3)n2n1)N1CCC2(CC1)OCCO2`, the Potency is 2.51 µM (active).
In the case of `ClC(Cl)=C(Cl)C(Cl)=C(Cl)Cl`, the “activity change, negative = inhibition” value is -6.71%.
On the same count and under the same terms, to `CCC(=NCCCO)c1c(O)n(-c2ccc(OC)cc2)c(=O)[nH]c1=O` belongs 6.61%; to `C[C@@]1([C@@H](NP(=O)(c2ccccc2)c2ccccc2)c2ccccc2)C[C@H]1CCO`, -6.41%; to `COc1ccc(S(=O)(=O)NCc2ccc(C(=O)N3CCC4(CC3)OCCO4)cc2)cc1`, -18%.
As for `CCCCCCN=C(CC)c1c(O)n(CCCC)c(=O)[nH]c1=O`, the Potency is 10 µM (active).
Regarding `Cc1cc(-c2ccc(N)c(C)c2)ccc1N`, the “activity change, negative = inhibition” value was 2.87%.
For the molecule `ClC(Cl)(Cl)c1ccccc1`, the Potency result was “inactive”.
